SMN2 splice enh = qHTS Assay for Enhancers of SMN2 Splice Variant Expression. Potency, µM (series often up to 46.1 µM), for the others: at the highest dose activity change, positive = activation, most hits filed as activators. AID 1458, 2008. 210,000 compounds, 2.8% hits. HEK293 SMN2-luciferase splicing reporter, luminescence, 30-36 h; further: % of control where 0% means no effect; nearly all actives have a fitted effect of over 55% in size
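HEK293 cells carry an SMN2 minigene-luciferase reporter in which exon 7 inclusion puts luciferase in frame. Cells were seeded at 2000 cells/well, attached for 10-12 hours, then exposed to compounds for 30-36 hours at 37C before ONE-Glo luminescence.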
FLuc counter = qHTS profiling assay for firefly luciferase inhibitor/activator using purifed enzyme and Km concentrations of substrates (counterscreen for miR-21 project); Luciferin 4-monooxygenase (Photinus pyralis), P08659; purified FLuc, Km substrates, luminescence inhibition; Potency, µM (top dose mostly 57.5 µM), inactives show at the highest dose activity change, negative = inhibition, usual class: inhibitors; 360,000 compounds, 6.9% hits;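 further: plate controls were vehicle for no effect and reference inhibitor for full effect; nearly all actives have a fitted effect of over 55% in size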
Target sequence (P08659 whole entry, looked up): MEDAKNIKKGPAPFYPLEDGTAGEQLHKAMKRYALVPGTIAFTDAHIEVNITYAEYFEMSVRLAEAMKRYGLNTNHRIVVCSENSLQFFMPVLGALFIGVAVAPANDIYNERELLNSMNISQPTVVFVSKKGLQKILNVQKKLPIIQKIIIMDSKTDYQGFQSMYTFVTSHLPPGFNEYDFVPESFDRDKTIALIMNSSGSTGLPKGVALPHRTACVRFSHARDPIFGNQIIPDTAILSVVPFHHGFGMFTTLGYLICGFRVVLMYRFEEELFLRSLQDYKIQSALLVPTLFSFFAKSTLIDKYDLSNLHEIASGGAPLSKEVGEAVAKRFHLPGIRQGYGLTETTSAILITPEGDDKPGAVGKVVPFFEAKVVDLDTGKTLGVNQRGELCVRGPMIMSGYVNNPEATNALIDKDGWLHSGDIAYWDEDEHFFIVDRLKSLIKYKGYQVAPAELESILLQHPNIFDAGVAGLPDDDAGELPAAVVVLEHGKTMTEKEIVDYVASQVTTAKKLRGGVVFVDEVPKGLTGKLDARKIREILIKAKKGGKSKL
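Purified P. pyralis luciferase, 10 nM final, with Km-level 10 uM D-luciferin and 10 uM ATP in 50 mM Tris acetate pH 7.5, 10 mM Mg acetate, 0.01% Tween-20, 0.05% BSA; 6-point qHTS titration about 60 µM downward; luminescence read.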
KinaseGlo FLuc = Counterscreen for Luciferase (Kinase-Glo TM) Inhibition; Kinase-Glo luciferase, ATP luminescence, 8 min; Potency, µM (series often up to 38.3 µM), for the others: top-dose activity change, negative = inhibition, hits mostly inhibitors; 200,000 compounds, 0.28% hits; AID 1379, 2008; further: on the % scale 0 is the no-effect control and ±100 the full control effect; nearly all actives have a fitted effect of over 60% in size
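Compound is pinned into ATP-containing buffer (10 uM ATP, imidazole pH 7.2, 7 mM MgCl2). Kinase-Glo luciferase reagent is then added. Light output is recorded following an 8-min room-temperature incubation.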
NPC1 prom act = qHTS Assay for NPC1 Promoter Activators | Huh7 NPC1 promoter luciferase reporter, 24 h | Potency, µM (doses to about 9.22 µM), without a hit: top-dose activation, most hits filed as activators | 320,000 compounds, 2.4% hits | AID 485313, 2010; further: % of control where 0% means no effect; nearly all actives have a fitted effect of over 60% in size
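Luminescence read-out of NPC1 promoter-driven luciferase in stably transfected Huh7 cells; compounds delivered in DMSO and left 24 h at 37C, 5% CO2, qHTS titration format.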
Rab9 promoter act = qHTS Assay for Rab9 Promoter Activators; Potency, µM (series often up to 9.22 µM), for inactives: at the top dose activation, negative = inhibition, hits mostly activators; Huh7 Rab9 promoter-luciferase reporter, luminescence, 24 h; 320,000 compounds, 2.8% hits; further: % of control where 0% means no effect; nearly all actives have a fitted effect of over 60% in size
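Using Huh7 cells stably transfected with Rab9 promoter–luciferase, compounds were incubated 24 h at 37 °C, 5% CO2; luciferase luminescence was read 10 min after reagent addition.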
ELG1 genotoxic = qHTS screen for small molecules that induce genotoxicity in human embryonic kidney (HEK293T) cells expressing luciferase-tagged ELG1; HEK293T ELG1-luciferase reporter, luminescence, 16 h; AID 504466, 2011; Potency, µM (top dose mostly 46 µM), inactives show at the highest dose activity change, positive = activation, actives largely listed as activators; 330,000 compounds, 1.3% hits; further: % of control where 0% means no effect; nearly all actives have a fitted effect of over 60% in size
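ELG1-luciferase HEK293T cells, 2,000/well; compound pinned in; 16 hr, 37 °C, 5% CO2; ONE-Glo, 30 min RT; luminescence on CCD imager.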
* marks the source's active call; other numbers are inactive results; ? = inconclusive; . = no result given; [ ] = remark or other dose. Shown are actives, neighbours in structure and some others; about 7.3% of the full set was active somewhere. The call rests on the fitted dose curve; in most records, active means well fitted curve in the direction sought with a large enough effect; inconclusive means small, poorly fitted or top-dose-only effect, or another doubt; inactive means no such curve, though single readings can be large; an effect the other way counts as inactive or inconclusive. Potency means the concentration at half of the fitted maximal effect.

SMILES	SMN2 splice enh	FLuc counter	KinaseGlo FLuc	NPC1 prom act	Rab9 promoter act	ELG1 genotoxic
N#CC1=C2SCN(c3ccccc3)CN2C(=O)CC1c1ccccc1Cl (stereo unspecified)	-0.6%	?	-1.8%	-1.5%	-1.1%	4.9%
O=C(NC1CCCCC1)c1ccc2c(c1)sc1nc(-c3ccccc3)cn12	.	-11.4%	.	.	.	.
CCOc1cc(/C=C/c2cc(C(=O)O)c3ccccc3n2)ccc1O	13.0%	4.26µM*	-3.1%	0.9%	2.3%	10.4%
Cc1nnc(C)n1/N=C/c1cc2ccccc2nc1Cl	16.9%	-2.5%	5.1%	-1.4%	-3.6%	5.2%
CCCc1cc(=O)n2[nH]c(-c3cccc(Br)c3)cc2n1	.	5.36µM*	.	2.82µM*	?	?
Cc1cc(/C=C(\C#N)C(=O)O)c(C)n1C1CC1	-11.6%	?	-0.5%	-1.0%	2.2%	0.2%
CCCCNc1ncnc2c1cnn2-c1ccc(Cl)cc1	5.01µM*	2.69µM*	0.1%	?	?	2.31µM*
COc1cc(NC(=O)Cc2ccccc2)nc(OC)n1	.	-1.0%	.	-0.3%	3.6%	5.0%
Cc1ccc(NC(=O)CSc2ncnc3ccccc23)cc1S(=O)(=O)N1CCOCC1	.	-15.7%	.	-0.9%	-13.9%	-18.8%
COC(=O)N1C2CC3(C)C=C(C)OC1(C)C3c1ccccc12 (stereo unspecified)	-19.2%[9.22 µM]	.	-3.8%[7.66 µM]	.	.	.
Cc1nn2c(NCCCN(C)C)c3c(nc2c1-c1ccccc1)CCC3	-10.0%	2.7%	0.9%	-0.5%	-3.3%	10.5%
CCc1ccc2oc(-c3cccc(N)c3)nc2c1	6.31µM*	0.239µM*	-22.8%	0.562µM*	1.58µM*	?
Cc1ccsc1/C=N\NC(=O)Cn1nnc2ccccc21	2.7%	-19.7%	-1.1%	-11.9%	-15.8%	-2.4%
O=c1c2c3c(sc2nc2n1CCCS2)CCCC3	6.9%	19µM*	-5.7%	?	?	26.5%
O=C(c1ccco1)N1CCN(c2ccc(Cl)cc2)CC1	11.2µM*	16.9µM*	0.4%	?	?	?
O=C(c1ccc([N+](=O)[O-])cc1)N1CCSC1c1ccccc1Cl (stereo unspecified)	-0.8%	-0.4%	3.8%	-7.7%	-2.1%	-4.9%
Cc1cccc(/C(N)=N/OC(=O)c2ccoc2C)c1	.	3.79µM*	.	1.12µM*	1.26µM*	?
N#C/C(=C\c1ccccc1)C(=O)Nc1ccccn1	.	15.1µM*	.	0.2%	5.2%	-0.4%
O=C(CN1C(=O)C2C3C=CC(C3)C2C1=O)N1CC(=O)N(CCc2ccccc2)C(=O)C1 (stereo unspecified)	-8.3%	0.9%	-0.1%	-1.8%	1.7%	0.0%
COc1cccc(Nc2nn3c(=O)c4ccccc4nc3s2)c1	.	?	.	?	-6.0%	12.9%
NC(=S)NN=Cc1ccc(-c2ccc(S(=O)(=O)Nc3ncccn3)cc2)o1	.	.	.	.	.	1.6%
COc1cc(Cl)c(C)cc1NC(=O)c1ccc2c(c1)OCO2	.	-17.3%	.	?	?	5.7%
NC(=O)c1ccccc1NC(=O)COc1ccc2c(c1)OCO2	.	4.78µM*	.	2.51µM*	3.55µM*	?
O=C(N/N=C/c1ccccc1F)NC1CCCCC1	?	23.9µM*	1.8%	?	2.82µM*	?
Cc1c(NC(=O)CSc2nnc3c4ccccc4n(CCc4ccccc4)c3n2)c(=O)n(-c2ccccc2)n1C	3.16µM*	6.4%	-3.5%	-4.6%	12.5%	-12.1%
CSc1ccccc1NC(=O)CN(C)CC(=O)Nc1ccc(N2CCOCC2)cc1	-22.0%	6.5%	-1.1%	-0.8%	-5.1%	-9.6%
